The text below walks through data of PubChem BioAssay (Tox21).

Experiment [1] in a line: A CellTox Green Cytotoxicity Assay to monitor cytotoxicity in HEK293 cells - 32 hour (AID 1224881). Further: nearly all actives have a fitted effect of over 40% in size. Further: potency means the concentration at half of the fitted maximal effect. In outline: (§1)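 Real-time, in one plate: 600 HEK293 cells/well with dead-cell DNA dye, pinned compound after 5 h, 37 C incubation over 40 h; viable cells give no appreciable fluorescence.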
Experiment [2] is described as follows: A CellTox Green Cytotoxicity Assay to monitor cytotoxicity in HepG2 cells - 0 hour (AID 1224882). Further: nearly all actives have a fitted effect of over 35% in size. In outline: (§2)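 Cytotoxicity was tracked as dead-cell DNA fluorescence in HepG2 cells treated with test compounds at 37 C; each time-point value comes from one kinetic series spanning 0, 8, 16, 24, 32 and 40 h.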
Experiment [3] can be described thus: A CellTox Green Cytotoxicity Assay to monitor cytotoxicity in HepG2 cells - 32 hour (AID 1224883). Further: nearly all actives have a fitted effect of over 50% in size. Further: potency means the concentration at half of the fitted maximal effect. In outline:
as §2

Experiment [4] can be described thus: A CellTox Green Cytotoxicity Assay to monitor cytotoxicity in HEK293 cells - 8 hour (AID 1224884). Further: nearly all actives have a fitted effect of over 35% in size. Further: potency means the concentration at half of the fitted maximal effect. In outline: as §1
A short description of experiment [5]: qHTS RealTime-Glo MT Cell Viability Assay in HepG2 cells - 16 hour (AID 1224885). Further: nearly all actives have a fitted effect of over 50% in size. In short, it runs like this:
(§3)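 Compound treatment began 5 h after plating HepG2 cells (600/well) with NanoLuc luciferase and prosubstrate. Plates stayed at 37 C for 40 h; luminescence was captured at six time points, 0 h through 40 h.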

Experiment [6] can be described thus: qHTS RealTime-Glo MT Cell Viability Assay in HEK293 cells - 24 hour (AID 1224886). Further: nearly all actives have a fitted effect of over 50% in size. Further: potency means the concentration at half of the fitted maximal effect. In short, it runs like this: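 Quantitative high-throughput screen of the Tox21 10K library in HEK293: cells and RealTime-Glo reagents plated together, compound added at 5 h, luminescence monitored through 40 h at 37 C.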
Experiment [7] in a line: qHTS RealTime-Glo MT Cell Viability Assay in HEK293 cells - 8 hour (AID 1224887). Further: nearly all actives have a fitted effect of over 50% in size. Further: potency means the concentration at half of the fitted maximal effect. In outline: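 Kinetic, non-lysing viability readout. Seed HEK293 (600/well) with reagent, incubate 5 h at 37 C/5% CO2, pin 23 nL compound in DMSO, incubate at 37 C, read luminescence at 0, 8, 16, 24, 32, 40 h.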
Background: Quantitative high-throughput screening tests each substance at several concentrations.

A short description of experiment [8]: A CellTox Green Cytotoxicity Assay to monitor cytotoxicity in HEK293 cells - 16 hour (AID 1224888). Further: nearly all actives have a fitted effect of over 35% in size. In short, it runs like this:
as §1

The nature of experiment [9]: qHTS RealTime-Glo MT Cell Viability Assay in HepG2 cells - 0 hour (AID 1224889). Further: nearly all actives have a fitted effect of over 50% in size. In outline: as §3
Experiment [10] in a line: A CellTox Green Cytotoxicity Assay to monitor cytotoxicity in HepG2 cells - 8 hour (AID 1224890). Further: nearly all actives have a fitted effect of over 45% in size. In short, it runs like this:
as §2

Experiment [11] can be described thus: qHTS assay to identify small molecule antagonists of the estrogen receptor alpha (ER-alpha) signaling pathway using the BG1 cell line in the presence of 0.1 nM 17-beta-estradiol - cell viability counter screen (AID 1259241). Further: nearly all actives have a fitted effect of over 40% in size. In outline: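 Following 5 days in phenol red-free medium with charcoal-stripped serum, VM7Luc4E2 cells received test compounds alongside 0.1 nM 17beta-estradiol (final) at 37C for 22 hr. Live cells were then quantified via protease-substrate fluorescence.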

Experiment [12] deals with Estrogen receptor (Homo sapiens) (UniProt P03372). As to the kind of experiment: qHTS assay to identify small molecule antagonists of the estrogen receptor alpha (ER-alpha) signaling pathway using the BG1 cell line in the presence of 0.1 nM 17-beta-estradiol (AID 1259244). Further: nearly all actives have a fitted effect of over 50% in size. In short, it runs like this:
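Luciferase signal from VM7Luc4E2 ERE-reporter cells, co-dosed with test compound and 0.1 nM final 17beta-estradiol for 22 h, read with ONE-Glo.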

Experiment [13] can be described thus: qHTS assay to identify small molecule HDAC inhibitors (AID 1259364). Further: potency means the concentration at half of the fitted maximal effect.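 Further: wild-type HCT-116 cells with endogenous class I/II HDAC activity; nearly all actives have a fitted effect of over 45% in size.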 In outline: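 HCT-116 wt cells, 1,500/well, overnight attach. Compounds (DMSO) 2 h, 37 °C. HDAC-Glo I/II, 30 min RT. Luminescence.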
A short description of experiment [14]: qHTS assay to identify small molecule HDAC inhibitors - cell viability counter screen (AID 1259365). In outline:
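HCT-116 wild-type, overnight attachment; 2hr drug exposure, 37C; CellTiter-Glo luminescent ATP readout after 30min RT.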

Experiment [15] can be described thus: qHTS assay to identify small molecule agonists of the sonic hedgehog signaling (Shh) pathway - cell viability counter screen (AID 1259366). Further: nearly all actives have a fitted effect of over 50% in size. Further: potency means the concentration at half of the fitted maximal effect. In outline: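 Compounds in DMSO were pin-transferred onto 3T3 Gli1-Luc cells that had settled 4hr; plates then stood 24hr at 37C and 5% CO2. One hour before the end, CellTiter-Fluor was added and fluorescence recorded.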

Experiment [16] can be described thus: qHTS assay to identify small molecule antagonists of the sonic hedgehog signaling (Shh) pathway - cell viability counter screen (AID 1259367). Further: nearly all actives have a fitted effect of over 55% in size. In outline:
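CellTiter-Fluor signal in conditioned medium-stimulated 3T3 Gli1-Luc cells, 23 hr compound exposure, 37C.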

Experiment [17] in a line: qHTS assay to identify small molecule agonists of the sonic hedgehog signaling (Shh) pathway (AID 1259368; calls by dose curve; further: nearly all actives have a fitted effect of over 15% in size; further: potency means the concentration at half of the fitted maximal effect). In short, it runs like this:
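Following a 24 hr incubation with DMSO-dissolved compounds at 37 C, 5% CO2, Gli1-Luc NIH/3T3-derived cells received luciferase reagent for 30 min at room temperature prior to luminescence measurement.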

A short description of experiment [18]: qHTS assay to identify small molecule antagonists of the sonic hedgehog signaling (Shh) pathway (AID 1259369; calls by dose curve; further: nearly all actives have a fitted effect of over 45% in size; further: potency means the concentration at half of the fitted maximal effect). In outline:
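Read-out is luminescence from a firefly luciferase gene controlled by the Gli1 response element, in 3T3Gli1-Luc cells pre-incubated 4hr then exposed to compounds and conditioned medium for 24hr.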

Experiment [19] can be described thus: qHTS assay to identify small molecule antagonists of the androgen receptor (AR) signaling pathway using the MDA cell line in the presence of 0.5 nM R1881 - cell viability counter screen (AID 1259242). Further: nearly all actives have a fitted effect of over 45% in size. In short, it runs like this: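 Cells seeded at 3,000/well and allowed 5 hr at 37C, 0% CO2 before compound transfer and R1881 (0.5 nM final) addition; 16 hr later, live-cell protease fluorescence indicated cytotoxicity.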

Experiment [20] in a line: qHTS assay to identify small molecule phospholipidosis (PLD) inducers (AID 1259344; active means well fitted curve in the direction sought with a large enough effect; an effect the other way counts as inactive or inconclusive). In outline: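 Accumulated phospholipid, stained red by LipidTOX during 24 h compound treatment of HepG2 cells at 37 C, is quantified from images as pit number and intensity, normalised per cell using Hoechst-stained nuclei.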

Where “and” joins values, the source holds several entries; their conditions need not be identical. Equal entries are not always repeated. Results filed as inconclusive are left out. Some structures have more than one record in an assay (separate samples or runs), and their calls can disagree. Calls of active or inactive are those of the source. Unless noted, the call rests on the fitted dose curve; in most records, active means well fitted curve in the direction sought with a large enough effect in the repeat runs; inconclusive means weak or mixed curves; inactive means no such curve, though single readings can be large; an effect the other way counts as inactive or inconclusive.

Sequence of Estrogen receptor (Homo sapiens) (P03372 whole entry, looked up): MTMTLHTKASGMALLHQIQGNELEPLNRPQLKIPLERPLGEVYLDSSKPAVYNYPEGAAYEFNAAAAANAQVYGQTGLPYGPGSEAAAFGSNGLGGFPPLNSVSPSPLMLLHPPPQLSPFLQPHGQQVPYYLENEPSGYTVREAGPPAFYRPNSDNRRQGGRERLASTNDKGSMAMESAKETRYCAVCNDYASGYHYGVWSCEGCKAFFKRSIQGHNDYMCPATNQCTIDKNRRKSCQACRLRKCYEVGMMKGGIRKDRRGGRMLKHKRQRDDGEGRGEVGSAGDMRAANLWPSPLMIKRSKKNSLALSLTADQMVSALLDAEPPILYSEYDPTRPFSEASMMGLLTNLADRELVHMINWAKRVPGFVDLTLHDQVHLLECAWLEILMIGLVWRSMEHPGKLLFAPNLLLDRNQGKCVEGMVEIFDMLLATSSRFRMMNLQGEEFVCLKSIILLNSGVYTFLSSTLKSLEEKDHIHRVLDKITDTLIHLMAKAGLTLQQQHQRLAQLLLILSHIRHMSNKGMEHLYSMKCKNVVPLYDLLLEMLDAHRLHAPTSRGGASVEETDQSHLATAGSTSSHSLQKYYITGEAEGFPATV

As to `Clc1nc(Cl)nc(Cl)n1`, the Potency result in experiment [1], in experiment [2], in experiment [3], in experiment [4], in experiment [5] and in experiment [6] was “inactive” each time. Further, the Potency entry in experiment [7], in experiment [8], in [9], in experiment [10], in experiment [11] and in experiment [12] was “inactive” throughout. Further, the Potency result in [13], in experiment [15], in experiment [16], in [17] and in experiment [18] was “inactive” in each case. The compound was classed as inactive in experiment [14].
For the compound `CCCCCCOC(=O)c1ccccc1C(=O)OCCCCCC`, the Potency result in [1], in [2], in experiment [3], in experiment [4], in experiment [5] and in [6] was “inactive” in each case. Also, the Potency result in experiment [7], in experiment [8], in [9], in experiment [10], in [11] and in experiment [12] was “inactive” in each case. The Potency result in [15], in experiment [16], in experiment [17] and in experiment [18] was “inactive” each time. Moreover, the Potency in experiment [13] was 49.5 µM (active) and inactive. Also, the call in experiment [14] was inactive.
In the case of `c1ccc(P(c2ccccc2)c2ccccc2)cc1`, the Potency result in experiment [1], in experiment [2], in experiment [3], in experiment [4], in [5] and in experiment [6] was “inactive” each time. Also, the Potency result in experiment [7], in [8], in experiment [9], in experiment [10], in [11] and in experiment [12] was “inactive” throughout. Further, the Potency result in experiment [13], in experiment [15], in experiment [16] and in experiment [17] was “inactive” throughout. Moreover, the compound was called inactive in experiment [14]. The Potency result in [18] was “inactive and 17.2 µM (active)”.
Turning to `CCC(C)c1ccc(O)cc1` (stereo not given), the Potency in [1] and in [3] was 43.6 µM (active) each time. For the same compound, the Potency result in experiment [2], in experiment [5], in [6], in [7], in [9] and in experiment [10] was “inactive” each time. Besides, the Potency entry in [11], in experiment [19], in [13], in experiment [15], in [16] and in experiment [17] was “inactive” throughout. Moreover, the Potency result in [18] is “inactive”. Besides, the compound was called inactive in experiment [14].
As for `O=[N+]([O-])c1c(Cl)c(Cl)c(Cl)c(Cl)c1Cl`, the Potency in [1] was 21.8 µM (active) and inactive; in experiment [15] it was “inactive and 43.3 µM (active)”. In addition, the Potency entry in [2], in experiment [3], in experiment [4], in [5], in experiment [6] and in experiment [7] was “inactive” throughout. Further, the Potency result in [8], in [9], in experiment [10], in experiment [11], in [12] and in experiment [13] was “inactive” each time. Also, the Potency result in [16], in [17] and in experiment [18] was “inactive” throughout. In addition, the result in experiment [14] was inactive.
Consider `O=S(=O)(Oc1ccc(Cl)cc1)c1ccc(Cl)cc1`, for which the Potency entry in [1], in [2], in [4], in [5], in experiment [6] and in experiment [7] was “inactive” each time. Moreover, the Potency entry in experiment [8], in experiment [9], in [10], in [11], in experiment [19] and in experiment [12] was “inactive” each time. Besides, the Potency entry in [13], in [15], in experiment [16], in [17] and in experiment [18] was “inactive” throughout. In addition, in experiment [14], the compound was classed as inactive.
Consider `O=Cc1ccco1`, for which the Potency in experiment [1] is 23.7 µM (active); in [4], 42.2 µM (active) and inactive. The Potency result in experiment [2], in experiment [3], in experiment [5], in [6], in experiment [7] and in [9] was “inactive” each time. Further, the Potency result in experiment [10], in experiment [11], in [19], in [13], in experiment [15] and in [16] was “inactive” each time. The Potency entry in experiment [17] and in experiment [18] was “inactive” in each case. In addition, the result in experiment [20] and in [14] was inactive.
Turning to `CC(C)N(C(=O)SCC(Cl)=C(Cl)Cl)C(C)C`, the Potency result in experiment [1], in experiment [2], in [3], in experiment [4], in experiment [5] and in [6] was “inactive” in each case. Besides, the Potency result in experiment [7], in [8], in experiment [9], in experiment [10], in [11] and in [13] was “inactive” throughout. The Potency result in experiment [15], in [16], in [17] and in experiment [18] was “inactive” throughout. The compound was classed as inactive in experiment [14].
With `Oc1ccc(-c2ccccc2)cc1`, the Potency is 24.2 µM (active) and inactive in experiment [1]; “inactive and 49 µM (active)” in experiment [3]; 21.9 µM (active) in [6]. The Potency entry in experiment [2], in [4], in [5], in experiment [8], in experiment [9] and in experiment [10] was “inactive” each time. Moreover, the Potency result in experiment [11], in [19], in experiment [12], in experiment [13], in experiment [16] and in [17] was “inactive” each time. Further, in [18], the Potency entry was “inactive”. Besides, the result in [14] was inactive.
`Cc1ccc2c(c1N)C(=O)c1ccccc1C2=O`: the Potency result in [1], in experiment [2], in experiment [3], in experiment [4], in [5] and in experiment [8] was “inactive” in each case. Besides, the Potency result in [9], in [10], in [19], in [12], in experiment [17] and in experiment [18] was “inactive” throughout. Further, the Potency in [6] is 9.67 µM (active) and 7.76 µM (active); in experiment [7], 7.68 µM (active) and 6.92 µM (active); in experiment [13] it was 7.61 µM (active) and 9.69 µM (active). For the same compound, in experiment [14], the call was inactive.
For `Cc1ccc(N)c(N)c1`, the Potency entry in experiment [1], in [2], in experiment [3], in experiment [4], in [5] and in [7] was “inactive” in each case. Moreover, the Potency result in experiment [8], in [9], in [10], in [11] and in [15] was “inactive” each time. Besides, the compound was called inactive in [14]. Moreover, the Potency in experiment [17] was 1.73 µM (active) and 1.54 µM (active); in experiment [18] it was 24.4 µM (active).
Turning to `C=CCc1ccc2c(c1)OCO2`, the Potency result in [1], in experiment [2], in experiment [3], in experiment [4], in [5] and in experiment [6] was “inactive” throughout. In addition, the Potency result in experiment [7], in experiment [8], in experiment [9], in experiment [10], in [11] and in experiment [13] was “inactive” each time. For the same compound, the Potency result in experiment [15], in experiment [16], in experiment [17] and in [18] was “inactive” in each case. In addition, the result in experiment [14] was inactive.
